Data on 8 compounds can be found in PubChem BioAssay (NCI).

Among the test systems are SK-MEL-2 melanoma; EKVX NSCLC; SN12C renal; UO-31 renal; TK-10 renal; ACHN renal; CAKI-1 renal; A498 renal; CCRF-CEM leukemia; MOLT-4 leukemia; SR leukemia; RPMI-8226 leukemia; OVCAR-5 ovarian; OVCAR-4 ovarian; SK-OV-3 ovarian; IGROV1 ovarian; OVCAR-3 ovarian; HS 578T breast; NCI/ADR-RES ovarian; OVCAR-8 ovarian.
Common to all, as to test: NCI-60 one-dose screen, 48 h (100 = growth as untreated, 0 = no growth, -100 = all killed)
Common to all, as to settings: 10 µM unless noted

About 83,000 compounds went through this panel and 20% of them were active in at least one assay; those are over-represented in the sample as a whole.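 Testing used 96-well plates and a 48-hour single-concentration exposure. Example: -40 means 40% of the starting cells died.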 Unmarked numbers belong to inactive results. Active and inactive are the calls of the source. How the source made its calls: active means growth percent below 10; inactive means the rest.

Take `COc1cccc(Cc2nn3cc(-c4ccccc4)nc3s2)c1`: the growth in the assay on SK-MEL-2 melanoma is 95.2%; in the assay with EKVX NSCLC it was 94.1%; with SN12C renal, 96.3%; with UO-31 renal, 74.6%; in the assay with TK-10 renal it was 95.1%; in the assay with ACHN renal, 96%. Moreover, the growth was 90.8% in the assay on CAKI-1 renal; 99.5% in the assay on A498 renal; 30.2% in the assay with CCRF-CEM leukemia; 30.1% with MOLT-4 leukemia; 16.3% with SR leukemia; 33.7% in the assay on RPMI-8226 leukemia. Moreover, the growth in the assay with OVCAR-5 ovarian was 114%; in the assay with OVCAR-4 ovarian, 98.4%; in the assay with SK-OV-3 ovarian, 103%; with IGROV1 ovarian it was 86.4%; with OVCAR-3 ovarian, 85.5%; with HS 578T breast, 106%. Also, the growth in the assay with NCI/ADR-RES ovarian was 101%.

As to `N#C/C(=C\c1ccc(F)cc1)n1nc2cccc(F)c2n1`, the growth in the assay on SK-MEL-2 melanoma is 58.7%; in the assay on EKVX NSCLC, 71.1%; in the assay on SN12C renal, 76.2%; in the assay on UO-31 renal, 41%; in the assay on TK-10 renal, 60.7%; in the assay with ACHN renal, 42.9%. The growth was 24.8% in the assay with CAKI-1 renal; 11.7% in the assay with A498 renal; 25.6% in the assay with CCRF-CEM leukemia; 52.3% with MOLT-4 leukemia; 13.7% in the assay with SR leukemia; 81.2% with OVCAR-8 ovarian. In addition, the growth was 79.7% in the assay with OVCAR-5 ovarian; 34% in the assay on OVCAR-4 ovarian; 74.9% in the assay on SK-OV-3 ovarian; 73.1% with IGROV1 ovarian; -3.76% (active) in the assay on OVCAR-3 ovarian; 27.6% in the assay with HS 578T breast. Further, in the assay with NCI/ADR-RES ovarian, the growth is 8.9% (active).

On to `Cc1cc(C)c(-c2c(N)cc(Br)cc2Br)c(N)c1`, for which the growth is 44.1% in the assay with SK-MEL-2 melanoma; 65.9% in the assay on EKVX NSCLC; 68.7% in the assay on SN12C renal; 61.5% in the assay on UO-31 renal; 72% in the assay on TK-10 renal; 75.1% in the assay on ACHN renal. In addition, the growth in the assay with CAKI-1 renal is 50.3%; in the assay with A498 renal it was 70.9%; with CCRF-CEM leukemia, 26.4%; with MOLT-4 leukemia, 34.4%; in the assay with SR leukemia it was 24.9%; with OVCAR-8 ovarian, 83.8%. The growth with OVCAR-5 ovarian is 84.9%; in the assay with OVCAR-4 ovarian, 74.3%; in the assay with SK-OV-3 ovarian, 31.7%; in the assay with IGROV1 ovarian, 63.9%; with OVCAR-3 ovarian it was 65%; in the assay on HS 578T breast, 66.4%. For the same compound, in the assay on NCI/ADR-RES ovarian, the growth is 54.5%.

`O=c1c2cc(F)ccc2sc2c(N3CCNCC3)nc3ccccc3c12`: the growth with SK-MEL-2 melanoma was 103%; in the assay on EKVX NSCLC, 72.5%; in the assay with SN12C renal, 61.7%; in the assay with UO-31 renal it was 28.8%; in the assay with TK-10 renal, 58.8%; with ACHN renal it was 7.74% (active). The growth in the assay with CAKI-1 renal was -48.4% (active); with A498 renal, 30.3%; in the assay with CCRF-CEM leukemia, -27.5% (active); in the assay with MOLT-4 leukemia, -33.5% (active); in the assay on SR leukemia, -56.3% (active); in the assay on OVCAR-8 ovarian it was 11%. The growth in the assay on OVCAR-5 ovarian was 73.1%; in the assay on OVCAR-4 ovarian it was -22.2% (active); in the assay on SK-OV-3 ovarian, 84.4%; in the assay with IGROV1 ovarian, 48%; with OVCAR-3 ovarian it was -79.6% (active); in the assay with HS 578T breast it was 46.3%. Besides, the growth with NCI/ADR-RES ovarian was 18.7%.

For the compound `COc1cc(/C=N/NC(=O)c2ccc(C)nc2)cc(OC)c1OC`, the growth in the assay with SK-MEL-2 melanoma is 79.3%; with EKVX NSCLC it was 90.4%; in the assay on SN12C renal, 102%; in the assay on UO-31 renal, 65.6%; with TK-10 renal, 81.3%; in the assay with ACHN renal, 91.2%. For the same compound, the growth in the assay with CAKI-1 renal is 79.8%; in the assay on A498 renal, 93.2%; in the assay on CCRF-CEM leukemia it was 87%; in the assay on MOLT-4 leukemia, 57.8%; with SR leukemia, 103%; in the assay with RPMI-8226 leukemia it was 121%. Further, the growth is 103% in the assay on OVCAR-5 ovarian; 96.4% in the assay with OVCAR-4 ovarian; 112% in the assay with SK-OV-3 ovarian; 107% in the assay with IGROV1 ovarian; 119% with OVCAR-3 ovarian; 88.6% with HS 578T breast. For the same compound, in the assay with NCI/ADR-RES ovarian, the growth was 102%.

For the compound `Cc1[nH]c(C(=O)Nc2ccc(C(=O)NCCN)cc2OC(C)C)c(Cl)c1Cl`, the growth in the assay with SK-MEL-2 melanoma was 98.6%; with EKVX NSCLC, 87.6%; with SN12C renal, 48.1%; in the assay on UO-31 renal, 57.1%; in the assay on TK-10 renal, -21.6% (active); in the assay on ACHN renal, 40.7%. For the same compound, the growth in the assay on CAKI-1 renal is 14.2%; in the assay on A498 renal it was 67.4%; with CCRF-CEM leukemia it was -10.5% (active); in the assay on MOLT-4 leukemia, -27.7% (active); in the assay on SR leukemia it was -51.3% (active); in the assay with OVCAR-8 ovarian, 9.08% (active). The growth in the assay on OVCAR-5 ovarian is 89.4%; in the assay with OVCAR-4 ovarian it was -12.2% (active); with SK-OV-3 ovarian, 90.5%; in the assay with IGROV1 ovarian, 64.1%; with OVCAR-3 ovarian, -6.76% (active); with HS 578T breast, 35.1%. In addition, the growth in the assay with NCI/ADR-RES ovarian was 91%.

`Cc1ccccc1C(=O)NN`: the growth was 99.9% in the assay on SK-MEL-2 melanoma; 108% in the assay with EKVX NSCLC; 108% with SN12C renal; 70.7% with UO-31 renal; 105% in the assay with TK-10 renal; 106% in the assay with ACHN renal. In addition, the growth was 98.3% in the assay with CAKI-1 renal; 117% in the assay on A498 renal; 100% in the assay on CCRF-CEM leukemia; 92.3% in the assay on MOLT-4 leukemia; 86.2% in the assay with SR leukemia; 109% with OVCAR-8 ovarian. The growth with OVCAR-5 ovarian is 121%; with OVCAR-4 ovarian, 117%; with SK-OV-3 ovarian, 98.8%; with IGROV1 ovarian it was 85.8%; with OVCAR-3 ovarian, 126%; with HS 578T breast, 106%.

As to `CCOC(=O)C1=C(N)Oc2c(sc3c(C)cccc23)C1c1ccc(F)cc1` (stereo unspecified), the growth is 42.5% with SK-MEL-2 melanoma; 44.9% in the assay on EKVX NSCLC; 30.5% with SN12C renal; 40.7% in the assay with UO-31 renal; 76% in the assay on TK-10 renal; 30.7% in the assay with ACHN renal. Further, the growth with CAKI-1 renal is 2.3% (active); with A498 renal, -5.94% (active); in the assay with CCRF-CEM leukemia it was 4.35% (active); in the assay with MOLT-4 leukemia it was 10.2%; in the assay on SR leukemia it was 5.82% (active); in the assay with OVCAR-8 ovarian it was 19%. The growth was 27.9% in the assay with OVCAR-5 ovarian; 42.7% in the assay on OVCAR-4 ovarian; 60% with SK-OV-3 ovarian; 16.9% in the assay on IGROV1 ovarian; -32.9% (active) in the assay with OVCAR-3 ovarian; 13.6% in the assay on HS 578T breast. In addition, in the assay with NCI/ADR-RES ovarian, the growth was 6.4% (active).
